Laboratory results: PubChem BioAssay (EPA / NIEHS)
The source made the active and inactive calls. The calls were made as follows: active = hit-call score of the fitted dose curve at least 0.9, where 1 is the maximum; inconclusive = response in the unintended direction; inactive = score below 0.9.

Assay: Tanguay_ZF_120hpf_ActivityScore_legacy: (Legacy) Oregon State University Tanguay Lab 120 Hour Post-fertilization zebrafish Assay Score for Activity (AID 2283742);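 as to AC50: dechorionated Tropical 5D wild-type zebrafish embryos held singly per well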
How it was run: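 Dechorionated 5D embryos, one per well, static exposure 6–120 hpf, 28C, sealed and dark; final DMSO 0.64% (vol/vol). Brightfield binary scoring of mortality plus 18 endpoints; gain-of-signal fit versus DMSO baseline.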

| SMILES | outcome | AC50 |
| --- | --- | --- |
| C[Si]1(C)O[Si](C)(C)O[Si](C)(C)O[Si](C)(C)O1 | inactive | – |
| CCCCCCCCCCCC(=O)OC | inactive | – |
| CCCCCCC(=O)OCC | inactive | – |
| CCOC(=O)C(C)(C)Oc1ccc(Cl)cc1 | – | 37.7 µM (active) |
| C1CCC(SSC2CCCCC2)CC1 | inactive | – |
| CCCCCCOCCO | inactive | – |
| CC(C)c1ccc(C(=O)N=C(N)N)cc1S(C)(=O)=O | inactive | – |
| Cc1ccc(C(C)C)c(O)c1 | inactive | – |
| CCCCCCCCCCO | inactive | – |
| NS(=O)(=O)c1cc2c(cc1Cl)NCNS2(=O)=O | inactive | – |
| Cc1ccc(C)c(C)c1 | inactive | – |
| Cc1ccc2ncccc2c1 | inactive | – |
| COc1cc(-c2nc(NC(=O)c3cc4cc(C)cc(C)c4n3CC(=O)O)sc2CCC2CCCCC2)c(OC)cc1Cl | inactive | – |
| Cc1cccc([N+](=O)[O-])c1C | inactive | – |
| CCCCCCCCCCCCCCCCCC(=O)O | inactive | – |
| CNCc1cc(F)ccc1Oc1ccc(Cl)c(Cl)c1 | inactive | – |
| CCCCCC(=O)O | inactive | – |
| Clc1cc(Cl)c(Cl)cc1Cl | inactive | – |
| CC(=O)OC/C=C(\C)CCC=C(C)C | inactive | – |
| CCCCCCCCCCCCCO | inactive | – |
| CC(=O)OCCOCCOCCOC(C)=O | inactive | – |
| O=C(O)CCCCC(=O)O | inactive | – |
| CCc1c(C(=O)NN2CCCCC2)nn(-c2ccc(Cl)cc2Cl)c1-c1ccc(Br)cc1 | – | 39.9 µM (active) |
| O=C(N[C@@H](Cc1ccccc1)[C@@H](O)C(=O)N1C[C@@H](O)[C@@H](O)C1)c1cc2cc(Cl)ccc2[nH]1 | inactive | – |
| COCCOC[C@H](CC1(C(=O)NC2CCC(C(=O)O)CC2)CCCC1)C(=O)Oc1ccc2c(c1)CCC2 (stereo not given in full) | inactive | – |
